# Out of some 5,500 compounds screened, about 2,000 (36%) were called active. Not shown: some 18% with an inconclusive outcome. The list shows a part of the results. Values without a mark were called inactive. Rule as the data show it: active = normalized growth mostly below about 0.91 (no sharp cut-off); inconclusive = no clear call, values can overlap the other calls; inactive = mostly above about 0.92.
# Assay: chemical genetic growth profiling, strain panel (AID 1159580);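 also: tested at 20 µM; growth read once vehicle control cultures reached saturation at 30 °C; 1 = growth at the plate median or of vehicle wells; lower values mean less growth of the strain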
# Details: S. cerevisiae deletion strains, growth OD
# [1] = locus YDL101C, strain DUN1, hits give low values
# [2] = locus YHR030C, strain SLT2, hits give low values
compound,measurement,setting,value
Cc1cccc2nc(-c3ccccc3)oc(=O)c12,normalized growth,"locus YAL013W, strain DEP1, hits give low values",0.966
same,normalized growth,"locus YBR229C, strain ROT2, hits give low values",0.975
same,normalized growth,[1],0.968
same,normalized growth,"locus YDR150W, strain NUM1, hits give low values",0.934
same,normalized growth,"locus YEL061C, strain CIN8, hits give low values",0.936
same,normalized growth,"locus YGR078C, strain PAC10, hits give low values",0.959
same,normalized growth,"locus YGR229C, strain SMI1, hits give low values",0.984
same,normalized growth,[2],0.708
same,normalized growth,"locus YHR087W, strain rtc3, hits give low values",0.953
same,normalized growth,"locus YJL187C, strain SWE1, hits give low values",0.946
same,normalized growth,"locus YJR043C, strain POL32, hits give low values",0.971
same,normalized growth,"locus YJR075W, strain HOC1, hits give low values",0.942
same,normalized growth,"locus YKL190W, strain CNB1, hits give low values",0.987
same,normalized growth,"locus YLR039C, strain RIC1, hits give low values",0.826
same,normalized growth,"locus YLR058C, strain SHM2 (second series), hits give low values",0.968
same,normalized growth,"locus YLR085C, strain ARP6, hits give low values",0.744 (active)
same,normalized growth,"locus YLR262C, strain YPT6, hits give low values",0.942
same,normalized growth,"locus YML094W, strain GIM5, hits give low values",0.88
same,normalized growth,"locus YMR219W, strain ESC1, hits give low values",0.976
same,normalized growth,"locus YMR263W, strain SAP30, hits give low values",0.958
same,normalized growth,"locus YMR307W, strain GAS1, hits give low values",0.735
same,normalized growth,"locus YNL128W, strain TEP1, hits give low values",0.974
same,normalized growth,"locus YNL153C, strain GIM3, hits give low values",0.975
same,normalized growth,"locus YNL298W, strain CLA4 (second series), hits give low values",0.95
same,normalized growth,"locus YNL322C, strain KRE1, hits give low values",0.983
same,normalized growth,"locus YNR030W, strain Alg12, hits give low values",0.929
same,normalized growth,"locus YOL006C, strain TOP1, hits give low values",0.801
same,normalized growth,"locus YPL055C, strain LGE1, hits give low values",0.781 (active)
same,normalized growth,"locus YPL241C, strain CIN2, hits give low values",0.915
same,normalized growth,"locus YPR135W, strain CTF4, hits give low values",0.812
Cc1onc(-c2ccccc2Cl)c1-c1nc2ccccc2c(=O)o1,normalized growth,"locus YAR019C, strain CDC15, hits give low values",0.97
same,normalized growth,"locus YBL105C, strain PKC1, hits give low values",0.975
same,normalized growth,"locus YBR135W, strain CKS1, hits give low values",0.975
same,normalized growth,"locus YBR136W, strain MEC1, hits give low values",0.973
same,normalized growth,"locus YBR160W, strain CDC28, hits give low values",0.971
same,normalized growth,"locus YDL017W, strain CDC7, hits give low values",0.969
same,normalized growth,"locus YDL028C, strain MPS1, hits give low values",0.979
same,normalized growth,[1],0.963
same,normalized growth,"locus YDL108W, strain KIN28, hits give low values",0.97
same,normalized growth,"locus YDL132W, strain cdc53, hits give low values",0.975
same,normalized growth,"locus YDL214C, strain PRR2, hits give low values",0.968
same,normalized growth,"locus YDR052C, strain DBF4, hits give low values",0.969
same,normalized growth,"locus YDR054C, strain cdc34, hits give low values",0.964
same,normalized growth,"locus YDR226W, strain ADK1, hits give low values",0.97
same,normalized growth,"locus YDR477W, strain SNF1, hits give low values",0.962
same,normalized growth,"locus YER123W, strain YCK3, hits give low values",0.953
same,normalized growth,"locus YER133W, strain GLC7, hits give low values",0.984
same,normalized growth,"locus YFL009W, strain cdc4, hits give low values",0.974
same,normalized growth,"locus YFL029C, strain CAK1, hits give low values",0.956
same,normalized growth,"locus YFR003C, strain YPI1, hits give low values",0.972
same,normalized growth,"locus YFR019W, strain FAB1, hits give low values",0.979
same,normalized growth,"locus YFR028C, strain CDC14, hits give low values",0.973
same,normalized growth,"locus YGR040W, strain KSS1, hits give low values",0.96
same,normalized growth,"locus YGR052W, strain FMP48, hits give low values",1.03
same,normalized growth,"locus YGR092W, strain DBF2, hits give low values",0.983
same,normalized growth,[2],0.958
same,normalized growth,"locus YHR079C, strain IRE1, hits give low values",0.936
same,normalized growth,"locus YHR082C, strain KSP1, hits give low values",0.991
same,normalized growth,"locus YHR205W, strain SCH9, hits give low values",0.932
same,normalized growth,"locus YIL147C, strain SLN1, hits give low values",0.969
same,normalized growth,"locus YJL095W, strain BCK1, hits give low values",0.954
same,normalized growth,"locus YJL128C, strain PBS2, hits give low values",0.925
same,normalized growth,"locus YJL157C, strain FAR1, hits give low values",0.987
same,normalized growth,"locus YJR016C, strain ILV3, hits give low values",0.974
same,normalized growth,"locus YJR066W, strain TOR1 (second series), hits give low values",0.967
same,normalized growth,"locus YJR066W, strain TOR1, hits give low values",0.978
same,normalized growth,"locus YKL048C, strain ELM1, hits give low values",0.947
same,normalized growth,"locus YKL067W, strain YNK1, hits give low values",0.961
same,normalized growth,"locus YKL101W, strain HSL1, hits give low values",0.939
same,normalized growth,"locus YKL193C, strain SDS22, hits give low values",0.969
same,normalized growth,"locus YKL203C, strain TOR2, hits give low values",1.02
same,normalized growth,"locus YLR113W, strain HOG1, hits give low values",0.872
same,normalized growth,"locus YLR133W, strain CKI1, hits give low values",0.965
same,normalized growth,"locus YLR403W, strain SFP1, hits give low values",0.953
same,normalized growth,"locus YML070W, strain DAK1, hits give low values",0.956
same,normalized growth,"locus YMR001C, strain CDC5, hits give low values",0.974
same,normalized growth,"locus YMR205C, strain PFK2 (second series), hits give low values",0.955
same,normalized growth,"locus YMR277W, strain FCP1, hits give low values",0.987
same,normalized growth,"locus YNL006W, strain LST8, hits give low values",0.982
same,normalized growth,"locus YNL020C, strain ARK1, hits give low values",0.969
same,normalized growth,"locus YNL161W, strain CBK1, hits give low values",0.969
same,normalized growth,"locus YNL183C, strain NPR1, hits give low values",0.96
same,normalized growth,"locus YNL207W, strain RIO2, hits give low values",0.97
same,normalized growth,"locus YNL222W, strain SSU72, hits give low values",0.975
same,normalized growth,"locus YNL307C, strain MCK1 (second series), hits give low values",0.987
same,normalized growth,"locus YOL078W, strain AVO1, hits give low values",0.976
same,normalized growth,"locus YOL136C, strain PFK27, hits give low values",0.958
same,normalized growth,"locus YOR061W, strain CKA2, hits give low values",0.961
same,normalized growth,"locus YOR119C, strain RIO1, hits give low values",0.983
same,normalized growth,"locus YOR231W, strain MKK1, hits give low values",0.929
same,normalized growth,"locus YOR329C, strain SCD5, hits give low values",0.966
same,normalized growth,"locus YPL031C, strain PHO85, hits give low values",0.978
same,normalized growth,"locus YPL153C, strain RAD53, hits give low values",0.956
same,normalized growth,"locus YPL204W, strain HRR25, hits give low values",0.978
same,normalized growth,"locus YPL209C, strain IPL1, hits give low values",0.969
same,normalized growth,"locus YPL256C, strain CLN2, hits give low values",0.882
same,normalized growth,"locus YPR025C, strain CCL1, hits give low values",0.975
same,normalized growth,"locus YPR106W, strain ISR1, hits give low values",0.96
same,normalized growth,"locus YPR111W, strain DBF20, hits give low values",0.963
same,normalized growth,"strain NNK1, hits give low values",0.958
same,normalized growth,"strain TSCII, hits give low values",0.968

# From PubChem BioAssay AID1159580 (chemical genetic matrix, 2015)
